PrPC TRFRET – cell surface PrPC inhibition, primary TR-FRET screen; P04156; TR-FRET read-out; inhibition, % at 13.8 µM; 370,000 compounds, 0.43% hits; in the data active = inhibition above about 24%; note: 0% = median of the test wells and 100% = reference compound wells
Mtb FBA inh – Mtb fructose-bisphosphate aldolase inhibition; purified M. tuberculosis FBA, fluorescence read-out; inhibition, % at 1 µM; 360,000 compounds, 2.3% hits; AID 588726; in the data active = inhibition above about 27%;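 note: 0% = vehicle and 100% = reference inhibitor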
Target sequence (P9WQA3 whole entry, looked up): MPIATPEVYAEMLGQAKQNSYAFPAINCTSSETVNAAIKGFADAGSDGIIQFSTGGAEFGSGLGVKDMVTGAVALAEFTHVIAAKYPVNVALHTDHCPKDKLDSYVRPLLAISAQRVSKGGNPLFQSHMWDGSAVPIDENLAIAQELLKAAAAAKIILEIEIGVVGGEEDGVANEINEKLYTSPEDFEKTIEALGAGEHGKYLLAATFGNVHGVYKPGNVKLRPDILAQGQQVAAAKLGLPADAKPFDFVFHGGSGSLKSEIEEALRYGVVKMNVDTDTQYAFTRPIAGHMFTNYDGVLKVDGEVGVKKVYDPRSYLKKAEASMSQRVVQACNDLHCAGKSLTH
PrP 5UTR inh – inhibition of PrP 5' UTR reporter expression; cell-based PrP 5' UTR mRNA reporter, plate reader; inhibition, % (test concentration not listed); 340,000 compounds, 0.35% hits; AID 488862; in the data active = inhibition above about 52%; note: 0 = median of the neutral control wells
PfHsp40 yeast – restores yeast growth despite PfHsp40 toxicity | 340,000 compounds, 0.68% hits | growth rescue, % at 12.5 µM | S. cerevisiae expressing PfHsp40, growth rescue, ATP luminescence; in the data active = growth rescue above about 28%, passing the limit was not always enough;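 note: yeast W303a lacking pdr1 and pdr3 grown in galactose medium; growth measured after three days at 30 °C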
BJeLR viability – kills HRASV12-expressing BJeLR cells. 300,000 compounds, 0.17% hits. inhibition, % (test concentration not listed). BJeLR (HRASV12) viability, CellTiter-Glo ATP luminescence, 48 h; in the data active = inhibition above about 50%
GDH-TPI counter – counter-screen for M. tuberculosis FBA inhibitors: GDH-TPI coupled enzymes. inhibition, % at 4.8 µM. GDH-TPI coupled enzyme counterscreen, NADH absorbance. AID 588335. 360,000 compounds, 1.2% hits; in the data active = inhibition above about 30%;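 note: 0% = DMSO wells and 100% = wells lacking the enzyme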
An asterisk follows results filed as active; nt = no result shown; + = active, no number. Sampled rows, rich in hits. Any-hit rate of the full collection: about 4.5%.

SMILES	PrPC TRFRET	Mtb FBA inh	PrP 5UTR inh	PfHsp40 yeast	BJeLR viability	GDH-TPI counter
COC(=O)[C@]12C=CCN1[C@H](c1ccc(OC)c(OC)c1)c1c(c3ccccc3n1S(=O)(=O)c1ccc(C)cc1)C2	0	nt	nt	nt	nt	nt
CCCCn1c(=O)[nH]c(=O)c2c1nc(-c1ccc(C#N)cc1)n2C1CCCC1	-5	166*	0	0	-3	7
COCc1cn([C@H]2C[C@@H]3O[C@H](CO)CC[C@@H]3O[C@@H]2CCc2ccc(-c3ccc(OC)cc3)cc2)nn1	-4	nt	nt	nt	nt	nt
CC(/C=N/NC(=O)c1cccs1)=C\c1ccccc1	1	-3	-56	5	-1	32*
CCOc1ccc(/C=C2\SC(N3CCc4ccccc4C3)=NC2=O)cc1	3	0	-10	1	-12	13
COC(OC)c1ccc(C#N)c(SCc2ccc(C)cc2)n1	3	-5	-35	1	-1	10
CCOC(=O)c1c(NC(=O)CSc2nc3cc(Cl)ccc3s2)sc(C(C)=O)c1C	0	nt	nt	nt	-1	nt
Cc1ccc2nc(-c3ccc(N)cc3)sc2c1	10	+	23	-1	4	25
Cc1ncoc1C(=O)N1CCCC(C(=O)c2ccc(-c3ccccc3)c(F)c2)C1 (stereo unspecified)	9	-2	-5	183*	-4	-10
COc1ccccc1CNn1c(-c2cccc(C)c2)nc2ccccc2c1=O	1	2	-22	42*	3	11
N#CCc1ccc(OC[C@@H](O)CN2CCC(C(O)(c3ccccc3)c3ccccc3)CC2)cc1	-10	nt	nt	nt	nt	nt
Cc1[nH]c2ccc(Br)cc2c(=O)c1CN1CCOCC1	0	4	-6	-3	-4	14
COc1ccc(N2C3=C(C(=O)CC(C)(C)C3)C(c3cnn(C)c3)C3=C2CC(C)(C)CC3=O)cc1	3	112*	-11	1	4	3
CN1C2=N[C@H](c3cccc(C(F)(F)F)c3)CC(=O)N2/C(=C\c2ccccc2)[C@H]1c1ccccc1	12	nt	nt	nt	nt	nt
CCCCCCCN(c1ccccc1)C1C[C@H]2CCCC(=O)N3CC[C@@H](C1)[C@@H]23 (stereo partly specified)	1	nt	nt	nt	nt	nt
CC1CCCCC1NCC(=O)NCc1ccc(F)cc1 (stereo unspecified)	-9	8	-26	-2	-5	2
CN(C)c1ccc(CC(=O)c2nc3ccccc3s2)cc1	0	1	-9	-1	-5	13
Cc1cccn2c(=O)c(/C=C(\C#N)C(=O)NC3CCS(=O)(=O)C3)c(N3CCC(C)CC3)nc12 (stereo unspecified)	-12	197*	-25	0	-7	11
C[C@@H]1CN([C@@H](C)COC(=O)C(C)(C)C)C(=O)c2cc(NC(=O)Nc3ccccc3)ccc2O[C@@H](C)CCCCO[C@H]1CN(C)S(=O)(=O)c1ccc(F)cc1	9	nt	nt	nt	nt	nt
COc1ccc2[nH]c3c(c2c1)CCN1C(=O)N([C@@H](C)C(=O)NCCc2ccc(F)cc2)C(=O)[C@]31C	-1	1	-28	58*	-4	10
O=C(COc1ccc([N+](=O)[O-])cc1)NC(=O)NC1CCS(=O)(=O)C1 (stereo unspecified)	-5	0	0	nt	nt	11
COc1ccc(C(C)(C)C)cc1NC(=O)COC(=O)c1ccc([N+](=O)[O-])o1	-27	0	-9	532*	0	8
Cc1cc(=O)oc2cc(OCC(=O)NCc3ccco3)ccc12	1	10	-2	-1	-2	8
CN(NC1OC(=O)c2ccccc21)c1ccc(Cl)cc1[N+](=O)[O-] (stereo unspecified)	-7	-3	-5	0	-2	39*
CCOc1ccc(C(=O)C(C)OC(=O)Cn2[nH]c(=O)c3ccccc3c2=O)cc1 (stereo unspecified)	-2	3	-20	0	0	6
SMILES	PrPC TRFRET	Mtb FBA inh	PrP 5UTR inh	PfHsp40 yeast	BJeLR viability	GDH-TPI counter
COc1ccccc1/C=C/C=N/n1c(-c2ccncc2)n[nH]c1=S	-5	-3	6	-1	-6	32*
OC(c1ccccc1)(c1nc(-c2cccc(C(F)(F)F)c2)cs1)C(F)(F)F (stereo unspecified)	2	-5	nt	nt	nt	6
CCOC(=O)CNc1c(-c2ccc(F)cc2)nc2cnccn12	-5	87*	-12	-1	9	6
O=c1[nH]c(Nc2ccccn2)cc2ccccc12	-1	132*	-83	1	4	6
C[C@H](CO)N1C[C@H](C)[C@@H](CN(C)C(=O)Nc2ccc3c(c2)OCO3)Oc2ccc(NC(=O)CCC(F)(F)F)cc2C1=O	8	-2	-14	-2	nt	8
CC12CCC(C(=O)N(CSC(=S)N/N=C\c3ccccc3)C1=O)C2(C)C (stereo unspecified)	-2	5	-18	4	-7	42*
CCCc1cc(NCCCCO)n2c(nc3ccccc32)c1C#N	3	178*	-27	0	7	6
CCN(CC)CCNC(=O)c1ccc(NC(=O)/C=C/c2cc(OC)c(OC)c(OC)c2)cc1	-10	4	-28	0	6	36*
CCCN(CCC)CCCNC(=S)Nc1ccc2nc(N3CCN(C)CC3)cc(C)c2c1	-14	14	-12	0	14	32*
CC(C)CC(=O)/C=C/n1c(=S)oc2ccccc21	4	0	-7	-1	4	19

High-throughput results from PubChem.
